Assay results from PubChem BioAssay (Tox21).
A number with no mark means an inactive call. The call rests on the fitted dose curve; in most records, active means well fitted activation curve with a large enough effect in the repeat runs; inconclusive means weak or mixed curves; inactive means flat fitted curve, though single readings scatter. Records with an inconclusive call do not appear.

Test: A CellTox Green Cytotoxicity Assay to monitor cytotoxicity in HEK293 cells - 32 hour (AID 1224881); further: nearly all actives have a fitted effect of over 40% in size
Conditions: CellTox Green fluorescence; series mostly up to 76.8 µM; cytotoxicity increase: at the top concentration
Method in brief: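 Dead-cell fluorescence measured kinetically: asymmetric cyanine dye, HEK293, 600 cells/well, 5 h settle, 23 nL cpd/DMSO, 37 C, reads 0–40 h every 8 h.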
On the % scale 0 is the no-effect control and ±100 the full control effect.

SMILES | cytotoxicity increase
CC(=O)NC(=O)c1ccccc1O | -3.72% [at 35.3 µM]
O=C1NC(=O)C2CC=CCC12 (stereo unspecified) | 6.6%
CC1=NN(c2cccc(S(=O)(=O)O)c2)C(=O)C1 | 20.2%
CCCc1nn(C)c2c(=O)[nH]c(-c3cc(S(=O)(=O)N4CCN(C)CC4)ccc3OCC)nc12 | -24.5% [at 35.3 µM]
CN(C)C(=O)Oc1ccc[n+](C)c1 | 5.57% [at 35.3 µM]
C=CC(C)(CCC=C(C)C)OC(=O)CC (stereo unspecified) | -0.666%
C[N+]12CCC(CC1)C(OC(=O)C(O)(c1ccccc1)c1ccccc1)C2 (stereo unspecified) | 4.26% [at 35.3 µM]
CC1=CCC(O)(C(C)C)CC1 (stereo unspecified) | -31.4%
c1coc(CNc2ncnc3nc[nH]c23)c1 | 1.98%
Cc1onc(-c2c(Cl)cccc2Cl)c1C(=O)Cl | -9.4% [at 35.3 µM]
CCCC(=O)O[C@]1(C(=O)CC)CC[C@H]2[C@@H]3CCC4=CC(=O)CC[C@]4(C)[C@H]3[C@@H](O)C[C@@]21C | 2.68% [at 35.3 µM]
NCCCC[C@H](N[C@@H](CCc1ccccc1)C(=O)O)C(=O)N1CCC[C@H]1C(=O)O | 1.3% [at 35.3 µM]
CC(=O)O[C@@]12CO[C@@H]1C[C@H](O)[C@@]1(C)C(=O)[C@H](O)C3=C(C)[C@@H](OC(=O)[C@H](O)[C@@H](NC(=O)OC(C)(C)C)c4ccccc4)C[C@@](O)([C@@H](OC(=O)c4ccccc4)[C@H]21)C3(C)C | -2.72% [at 35.3 µM]
COC(=O)C1=C(C)NC(C)=C(C(=O)OC(C)C)C1c1cccc2nonc12 (stereo unspecified) | -8.51% [at 35.3 µM]
CC(C)CC(C)(N)C#N (stereo unspecified) | 23.3%
CCCCCCCCN1CCCC1=O | 11.7%
Nc1ccn([C@@H]2O[C@H](CO)[C@@H](O)C2(F)F)c(=O)n1 | 0.463% [at 35.3 µM]
NC(=O)N1c2ccccc2CC(=O)c2ccccc21 | -15.8% [at 35.3 µM]
CCCCOCCOC(=O)COc1cc(Cl)c(Cl)cc1Cl | -3.5%

SMILES | cytotoxicity increase
COc1cc2c(cc1OC)-c1cc3ccc(OC)c(OC)c3c[n+]1CC2 | 13.1%
CCOCC(C)O (stereo unspecified) | 2.14%
CC(C)COC(=O)c1ccc(N)cc1 | -16.3% [at 35.3 µM]
CC(COc1ccccc1)NN (stereo unspecified) | -3.62% [at 35.3 µM]
CCCCCCCCCCOc1cc2c(=O)c(C(=O)OCC)c[nH]c2cc1OCC | 0.664% [at 6.97 µM]
C[N+]1(C)[C@@H]2CC(OC(=O)[C@H](CO)c3ccccc3)C[C@H]1[C@@H]1O[C@@H]12 (stereo partly specified) | 3.36% [at 35.3 µM]
COC(=O)Nc1ccc(Cl)c(Cl)c1 | -14.9%
CC(C)c1ccc2ncccc2c1 | 1.75%
CC(=O)Nc1ccc(OCC(O)CNC(C)C)cc1 (stereo unspecified) | 6.88% [at 35.3 µM]
CCCCCC(=O)OCCc1ccccc1 | 8.44%
C=CCCCCCCCCC(=O)OCC | 12%
CN1CC(=O)N/C1=N/C(=O)Nc1cccc(Cl)c1 | 5.31% [at 35.3 µM]
Cc1nc2ccc(CN(C)c3ccc(C(=O)N[C@@H](CCC(=O)O)C(=O)O)s3)cc2c(=O)[nH]1 | 11.2% [at 35.3 µM]
O=S(=O)(O)c1cc(O)c(O)c(S(=O)(=O)O)c1 | -17%
CCCCc1nc(Cl)c(CO)n1Cc1ccc(-c2ccccc2-c2nn[nH]n2)cc1 | -1.01% [at 35.3 µM]
CCOC(=O)CCC(=O)OCC | -14.1%
CC(C)(C#N)Nc1nc(Cl)nc(NC2CC2)n1 | -1.37%
O=[N+]([O-])c1ccc(/C=N\O)o1 | 9.94% [at 35.3 µM]
CCCOC(=O)CC | 3.79%

Test: A CellTox Green Cytotoxicity Assay to monitor cytotoxicity in HepG2 cells - 0 hour (AID 1224882); further: nearly all actives have a fitted effect of over 35% in size
Conditions: CellTox Green fluorescence; series mostly up to 76.8 µM; cytotoxicity: at the top concentration
Method in brief: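 First, HepG2 cells (600/well) mixed with reagent were plated; second, after 5 h at 37 C they received compounds via pintool; third, fluorescence was measured at 0 h through 40 h at 8 h intervals.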

SMILES | cytotoxicity
CC(=O)NC(=O)c1ccccc1O | -7.96% [at 35.3 µM]
O=C1NC(=O)C2CC=CCC12 (stereo unspecified) | 5.97%
CC1=NN(c2cccc(S(=O)(=O)O)c2)C(=O)C1 | 0.495%
CCCc1nn(C)c2c(=O)[nH]c(-c3cc(S(=O)(=O)N4CCN(C)CC4)ccc3OCC)nc12 | -0.224% [at 35.3 µM]
CN(C)C(=O)Oc1ccc[n+](C)c1 | -8.23% [at 35.3 µM]
C=CC(C)(CCC=C(C)C)OC(=O)CC (stereo unspecified) | 5.27%
C[N+]12CCC(CC1)C(OC(=O)C(O)(c1ccccc1)c1ccccc1)C2 (stereo unspecified) | 9.76% [at 35.3 µM]
CC1=CCC(O)(C(C)C)CC1 (stereo unspecified) | 5.63%
c1coc(CNc2ncnc3nc[nH]c23)c1 | 0.243%
Cc1onc(-c2c(Cl)cccc2Cl)c1C(=O)Cl | -6.52% [at 35.3 µM]
CCCC(=O)O[C@]1(C(=O)CC)CC[C@H]2[C@@H]3CCC4=CC(=O)CC[C@]4(C)[C@H]3[C@@H](O)C[C@@]21C | 4.93% [at 35.3 µM]
NCCCC[C@H](N[C@@H](CCc1ccccc1)C(=O)O)C(=O)N1CCC[C@H]1C(=O)O | 0.582% [at 35.3 µM]
CC(=O)O[C@@]12CO[C@@H]1C[C@H](O)[C@@]1(C)C(=O)[C@H](O)C3=C(C)[C@@H](OC(=O)[C@H](O)[C@@H](NC(=O)OC(C)(C)C)c4ccccc4)C[C@@](O)([C@@H](OC(=O)c4ccccc4)[C@H]21)C3(C)C | -8.33% [at 35.3 µM]
COC(=O)C1=C(C)NC(C)=C(C(=O)OC(C)C)C1c1cccc2nonc12 (stereo unspecified) | -0.32% [at 35.3 µM]
CC(C)CC(C)(N)C#N (stereo unspecified) | -1.24%
CCCCCCCCN1CCCC1=O | -7.15%
Nc1ccn([C@@H]2O[C@H](CO)[C@@H](O)C2(F)F)c(=O)n1 | 2.56% [at 35.3 µM]
NC(=O)N1c2ccccc2CC(=O)c2ccccc21 | -0.0296% [at 35.3 µM]
CCCCOCCOC(=O)COc1cc(Cl)c(Cl)cc1Cl | -1.61%

SMILES | cytotoxicity
COc1cc2c(cc1OC)-c1cc3ccc(OC)c(OC)c3c[n+]1CC2 | -3.07%
CCOCC(C)O (stereo unspecified) | -3.43%
CC(C)COC(=O)c1ccc(N)cc1 | -4.14% [at 35.3 µM]
CC(COc1ccccc1)NN (stereo unspecified) | 0.368% [at 35.3 µM]
CCCCCCCCCCOc1cc2c(=O)c(C(=O)OCC)c[nH]c2cc1OCC | 9.56% [at 6.97 µM]
C[N+]1(C)[C@@H]2CC(OC(=O)[C@H](CO)c3ccccc3)C[C@H]1[C@@H]1O[C@@H]12 (stereo partly specified) | -5.36% [at 35.3 µM]
COC(=O)Nc1ccc(Cl)c(Cl)c1 | -14.3%
CC(C)c1ccc2ncccc2c1 | -3.76%
CC(=O)Nc1ccc(OCC(O)CNC(C)C)cc1 (stereo unspecified) | 5.92% [at 35.3 µM]
CCCCCC(=O)OCCc1ccccc1 | -3.06%
C=CCCCCCCCCC(=O)OCC | -2.75%
CN1CC(=O)N/C1=N/C(=O)Nc1cccc(Cl)c1 | -0.407% [at 35.3 µM]
Cc1nc2ccc(CN(C)c3ccc(C(=O)N[C@@H](CCC(=O)O)C(=O)O)s3)cc2c(=O)[nH]1 | 7.04% [at 35.3 µM]
O=S(=O)(O)c1cc(O)c(O)c(S(=O)(=O)O)c1 | 1.36%
CCCCc1nc(Cl)c(CO)n1Cc1ccc(-c2ccccc2-c2nn[nH]n2)cc1 | -6.03% [at 35.3 µM]
CCOC(=O)CCC(=O)OCC | -1.02%
CC(C)(C#N)Nc1nc(Cl)nc(NC2CC2)n1 | -4.79%
O=[N+]([O-])c1ccc(/C=N\O)o1 | -11.6% [at 35.3 µM]
CCCOC(=O)CC | -2.95%
